Among the data in PubChem BioAssay (NCI) are growth inhibition values, retold here.

This is part of a sample that, as a whole, favours compounds with a hit. Of some 79,000 tested, about 15% had one in any assay. A number with no mark means an inactive call. Activity calls are given as the source filed them. Cut-off read from the data, not from the text of the source: active = growth inhibition above about 70%; inactive = the rest.

Test [1] can be described thus: NCI Yeast Anticancer Drug Screen. Data for the rad50 strain (AID 155).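 Note: 0% = growth of vehicle-only cultures of the same strain.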 The following applies: S. cerevisiae rad50 strain growth inhibition, active compounds read high. The method in brief:
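Relative growth inhibition (compound vs vehicle) was measured in yeast with a defined repair-gene alteration.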

Test [2] is described as follows: NCI Yeast Anticancer Drug Screen. Data for the mec2-1 strain (AID 157). As to conditions: S. cerevisiae mec2-1 strain, active compounds read high. Summed up: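 Yeast mec2-1 mutant treated with compound. Readout: growth inhibition vs vehicle controls.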
Test [3] can be described thus: NCI Yeast Anticancer Drug Screen. Data for the sgs1 mgt1 strain (AID 161).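 Note: 0% = growth of cultures given vehicle only.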 The following applies: S. cerevisiae sgs1 mgt1 strain, active compounds read high. Summed up: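 Read-out: growth inhibition vs vehicle controls. Cells: mutant yeast strain deficient in DNA damage repair.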
Test [4] can be described thus: NCI Yeast Anticancer Drug Screen. Data for the cln2 rad14 strain (AID 165).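 Note: 0% = growth equal to vehicle treated cultures.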 As to conditions: S. cerevisiae cln2 rad14 strain, active compounds read high. The method in brief: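 cln2 rad14 yeast strain; compound exposure; growth inhibition read vs vehicle controls.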
The nature of test [5]: NCI Yeast Anticancer Drug Screen. Data for the bub3 strain (AID 167). As to conditions: S. cerevisiae bub3 mutant strain, active compounds read high. Summed up: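 Screening used yeast with an engineered genetic alteration affecting cell cycle control. Compound-exposed cultures were compared with vehicle cultures, and reduced growth was taken as inhibition.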
A short description of test [6]: NCI Yeast Anticancer Drug Screen. Data for the mlh1 rad18 strain (AID 175). The following applies: S. cerevisiae mlh1 rad18 strain growth inhibition, active compounds read high. Summed up:
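Yeast w/ defined DNA-repair lesions; compound exposure; growth vs vehicle controls → % inhibition.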

The mark [7] stands for this setting: at 5.0 µM (retest, dose inferred, filed as 0.5).
[8] abbreviates: at 50.0 µM (retest, dose inferred, filed as 5.0).

Turning to `c1ccc(NCCSc2nc3ccccc3s2)cc1`, the growth inhibition was 6% in test [1] (setting [7]); 44% in test [1] (setting [8]); 42.3% in test [1] (at 50.0 µM); 9% in test [2] (setting [7]); 22% in test [2] (setting [8]); 27.4% in test [2] (at 50.0 µM). Also, the growth inhibition in test [3] (setting [7]) is 2%; in test [3] (setting [8]), 80% (active); in test [3] (at 50.0 µM) it was 26%; in test [4] (setting [7]) it was -21%; in test [4] (setting [8]), 43%; in test [4] (at 50.0 µM), 8.55%. The growth inhibition was 24% in test [5] (setting [7]); 70% (active) in test [5] (setting [8]); 81.6% (active) in test [5] (at 50.0 µM); 8% in test [6] (setting [7]); 77% (active) in test [6] (setting [8]); 77.7% (active) in test [6] (at 50.0 µM).

For `CN(C)CC1CC/C(=C\c2ccc(O)cc2)C1=O` (configuration not stated), the growth inhibition is 11% in test [1] (setting [7]); 78% (active) in test [1] (setting [8]); 89.2% (active) in test [1] (at 50.0 µM); -19% in test [2] (setting [7]); 98% (active) in test [2] (setting [8]); 93.7% (active) in test [2] (at 50.0 µM). Besides, the growth inhibition in test [3] (setting [7]) was -4%; in test [3] (setting [8]), 98% (active); in test [3] (at 50.0 µM), 91.6% (active); in test [4] (setting [7]) it was 24%; in test [4] (setting [8]), 53%; in test [4] (at 50.0 µM) it was 77.6% (active). Further, the growth inhibition in test [5] (setting [7]) was -26%; in test [5] (setting [8]), 97% (active); in test [5] (at 50.0 µM), 91.9% (active); in test [6] (setting [7]), 19%; in test [6] (setting [8]) it was 92% (active); in test [6] (at 50.0 µM), 90.6% (active).

In the case of `O=C(OCC1OC(c2nn[nH]n2)C(OC(=O)c2ccccc2)C1OC(=O)c1ccccc1)c1ccccc1` (configuration not stated), the growth inhibition in test [1] (setting [7]) is 17%; in test [1] (setting [8]), 61%; in test [1] (at 50.0 µM), 19%; in test [2] (setting [7]), 4%; in test [2] (setting [8]), 56%; in test [2] (at 50.0 µM) it was 30.4%. Also, the growth inhibition in test [3] (setting [7]) was 19%; in test [3] (setting [8]), 80% (active); in test [3] (at 50.0 µM) it was 43.8%; in test [4] (setting [7]), 25%; in test [4] (setting [8]), 70% (active); in test [4] (at 50.0 µM), 45.9%. The growth inhibition in test [5] (setting [7]) is 17%; in test [5] (setting [8]), 80% (active); in test [5] (at 50.0 µM), 66%; in test [6] (setting [7]), 36%; in test [6] (setting [8]) it was 66%; in test [6] (at 50.0 µM), -33.6%.

Consider `S=c1[nH]c2ccc(Cl)cc2s1`, for which the growth inhibition was -22% in test [1] (setting [7]); 54% in test [1] (setting [8]); 72.9% (active) in test [1] (at 50.0 µM); -2% in test [2] (setting [7]); 69% in test [2] (setting [8]); 65.8% in test [2] (at 50.0 µM). In addition, the growth inhibition is -13% in test [3] (setting [7]); 92% (active) in test [3] (setting [8]); 82.2% (active) in test [3] (at 50.0 µM); -60% in test [4] (setting [7]); 31% in test [4] (setting [8]); 83.8% (active) in test [4] (at 50.0 µM). For the same compound, the growth inhibition was -19% in test [5] (setting [7]); 77% (active) in test [5] (setting [8]); 42% in test [5] (at 50.0 µM); -19% in test [6] (setting [7]); 91% (active) in test [6] (setting [8]); 87.2% (active) in test [6] (at 50.0 µM).

On to `Clc1ccc(-c2cc(-c3cc(-c4ccc(Cl)c(Cl)c4)n[nH]3)[nH]n2)cc1Cl`, for which the growth inhibition is -2% in test [1] (setting [7]); 68% in test [1] (setting [8]); 91% (active) in test [1] (at 50.0 µM); 6% in test [2] (setting [7]); 43% in test [2] (setting [8]); 22.8% in test [2] (at 50.0 µM). Further, the growth inhibition was 0% in test [3] (setting [7]); 67% in test [3] (setting [8]); 65% in test [3] (at 50.0 µM); 3% in test [4] (setting [7]); 60% in test [4] (setting [8]); 29.7% in test [4] (at 50.0 µM). In addition, the growth inhibition is -14% in test [5] (setting [7]); 89% (active) in test [5] (setting [8]); 22.8% in test [5] (at 50.0 µM); 19% in test [6] (setting [7]); 89% (active) in test [6] (setting [8]); 65% in test [6] (at 50.0 µM).

Consider `CC([N+](=O)[O-])C1(O)C(=O)c2cccc3cccc1c23` (configuration not stated), for which the growth inhibition in test [1] (setting [7]) was -7%; in test [1] (setting [8]), 55%; in test [1] (at 50.0 µM) it was 64.2%; in test [2] (setting [7]), 0%; in test [2] (setting [8]), 100% (active); in test [2] (at 50.0 µM) it was 58.5%. For the same compound, the growth inhibition in test [3] (setting [7]) is 11%; in test [3] (setting [8]), 96% (active); in test [3] (at 50.0 µM) it was 42.2%; in test [4] (setting [7]), 4%; in test [4] (setting [8]), 42%; in test [4] (at 50.0 µM), 76.7% (active). Also, the growth inhibition was 14% in test [5] (setting [7]); 91% (active) in test [5] (setting [8]); 68.8% in test [5] (at 50.0 µM); 26% in test [6] (setting [7]); 86% (active) in test [6] (setting [8]); 74.5% (active) in test [6] (at 50.0 µM).

Turning to `O=C(N/N=C/c1ccccc1)c1ccc([N+](=O)[O-])cc1`, the growth inhibition in test [1] (setting [7]) was 16%; in test [1] (setting [8]), 15%; in test [1] (at 50.0 µM), 8.6%; in test [2] (setting [7]), -3%; in test [2] (setting [8]), 6%; in test [2] (at 50.0 µM) it was 7.3%. For the same compound, the growth inhibition is 22% in test [3] (setting [7]); 12% in test [3] (setting [8]); 1.15% in test [3] (at 50.0 µM); 12% in test [4] (setting [7]); 19% in test [4] (setting [8]); -1.35% in test [4] (at 50.0 µM). Also, the growth inhibition in test [5] (setting [7]) was 17%; in test [5] (setting [8]), 24%; in test [5] (at 50.0 µM), 14.9%; in test [6] (setting [7]), 15%; in test [6] (setting [8]), 18%; in test [6] (at 50.0 µM), 1.05%.

For `NC(=S)N/N=C\c1nccc2c(C(F)(F)C(F)(F)C(F)(F)F)cccc12`, the growth inhibition in test [1] (setting [7]) is 26%; in test [1] (setting [8]) it was 61%; in test [1] (at 50.0 µM), 57.9%; in test [2] (setting [7]), 39%; in test [2] (setting [8]), 69%; in test [2] (at 50.0 µM), 74.5% (active). Further, the growth inhibition in test [3] (setting [7]) is 39%; in test [3] (setting [8]) it was 69%; in test [3] (at 50.0 µM), 74% (active); in test [4] (setting [7]), 10%; in test [4] (setting [8]), 62%; in test [4] (at 50.0 µM) it was 69.6%. For the same compound, the growth inhibition is 11% in test [5] (setting [7]); 81% (active) in test [5] (setting [8]); 75.6% (active) in test [5] (at 50.0 µM); 24% in test [6] (setting [7]); 69% in test [6] (setting [8]); 73.3% (active) in test [6] (at 50.0 µM).

With `Nc1nccc(NCCCCCCNc2ccnc(N)n2)n1`, the growth inhibition in test [1] (setting [7]) was 16%; in test [1] (setting [8]), 41%; in test [1] (at 50.0 µM), 43.2%; in test [2] (setting [7]), 13%; in test [2] (setting [8]), 19%; in test [2] (at 50.0 µM), 41.6%. Also, the growth inhibition is 8% in test [3] (setting [7]); 36% in test [3] (setting [8]); 80% (active) in test [3] (at 50.0 µM); 17% in test [4] (setting [7]); 21% in test [4] (setting [8]); 52% in test [4] (at 50.0 µM). Moreover, the growth inhibition in test [5] (setting [7]) is 9%; in test [5] (setting [8]), 33%; in test [5] (at 50.0 µM), 48%; in test [6] (setting [7]), 17%; in test [6] (setting [8]), 60%; in test [6] (at 50.0 µM) it was 57.2%.
